PubChem BioAssay AID1490 (National Center for Advancing Translational Sciences (NCATS), 2009)
Hit rate of the full screen: of about 310,000 compounds, about 11,000 (3.5%) were called active. Roughly 4% stayed inconclusive and do not appear here. The call rests on the fitted dose curve; in most records, active means well fitted inhibition curve with a large enough effect; inconclusive means small, poorly fitted or top-dose-only effect, or another doubt; inactive means no such curve, though single readings can be large or run the other way. The entries come from a sample that favours actives as a whole.

biological target: 4'-phosphopantetheinyl transferase ffp (Bacillus subtilis) (UniProt Q9F4F7); experiment: qHTS Assay for Inhibitors of Bacillus subtilis Sfp phosphopantetheinyl transferase (PPTase); details: Biochemical Sfp PPTase activity;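 further: the enzyme is Sfp with the accession as filed and its product quenches rhodamine fluorescence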;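 on largest response in the series, negative = inhibition: 0% = enzyme reaction without inhibitor and -100% = no enzyme wells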
Outline: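 With Hepes-Na pH 7.6 buffer containing 10 mM MgCl2, Sfp (15 nM) modified BHQ-2-YbbR (12.5 uM) using rhodamine-CoA (5 uM). Two reads 30 minutes apart at 525/598 nm yielded each well's rate.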
Potency means the concentration at half of the fitted maximal effect.

Row | SMILES | largest response in the series, negative = inhibition | Potency
1 | Cn1c2ccccc2c(=O)c2c(=O)n(Cc3ccco3)c(COc3ccccc3)nc21 |  | 8.91 µM (active)
2 | O=c1[nH]c(=S)[nH]c2[nH]c(=S)[nH]c12 |  | 3.16 µM (active)
3 | COc1ccc(N2C(=O)C3C(C2=O)C(C(=O)c2ccccc2)N2CCCC32)cc1 (stereo not drawn) |  | 50.1 µM (active)
4 | NNC(=O)c1oc2nc(-c3ccccc3)cc(-c3ccco3)c2c1N | -13.3% (inactive) | 
5 | COC(=O)[C@@]1(Cc2ccc(F)cc2)[C@H]2c3cc(C(=O)N4CCCC4)n(Cc4ccc(OC(F)(F)F)cc4)c3C[C@H]2CN1C(=O)c1ccccc1 | 24.5% (inactive) | 
6 | C/C=C/C=N/NC(=O)c1ccncc1 | -22.5% (inactive) | 
7 | COc1ccc(OCc2n[nH]c(=S)n2N)cc1 | -87.4% (inactive) | 
8 | COc1cccc(CN2CCN(Cc3ccc4cccc(F)c4n3)CC2CCO)c1 (stereo not drawn) | 13.8% (inactive) | 
9 | Cc1ccccc1Cn1c(=O)[nH]c2ccccc21 | -2.4% (inactive) | 
10 | Cc1ccc(C)c(S(=O)(=O)Nc2cc(C)on2)c1 | 10.8% (inactive) | 
11 | CC(C)OC(=O)c1cc(NC(=O)C2C3CCC(O3)C2C(=O)O)cc(C(=O)OC(C)C)c1 (stereo not drawn) | 12.5% (inactive) | 
12 | Cc1ccc(C(=O)N/C(=C/c2ccco2)C(=O)NCCc2c[nH]c3ccccc23)cc1C | 21.3% (inactive) | 
13 | COc1ccc(CCNC(=O)C(=O)NCC2OCCN2S(=O)(=O)c2ccc(OC)c(C)c2)cc1 (stereo not drawn) | 8.83% (inactive) | 
14 | S=C(NCc1ccco1)Nc1ccc2c(c1)OCCO2 |  | 28.2 µM (active)
15 | CCOc1ccc2nc(Nc3nc4ccc(NC(C)=O)cc4s3)sc2c1 | -21.4% (inactive) | 
16 | O=C(N/N=C/c1ccc(O)c2ccccc12)c1cccnc1 | 7.11% (inactive) | 
17 | Cc1ccc(CS(=O)Cc2ccc(C(=O)N3CCOCC3)o2)cc1 (stereo not drawn) | 9.75% (inactive) | 
18 | O=C(Nc1nnc(-c2ccc(F)cc2)s1)c1c(F)cccc1Cl | 11.5% (inactive) | 
19 | CCCCNc1nc(C)nc2c1nc(-c1ccccc1)n2CCCCN(CC)CC | 23.3% (inactive) | 
20 | C#CC(CCN1CCCCC1)(OC)c1ccccc1 (stereo not drawn) | 23.4% (inactive) | 
21 | Cn1c(SCc2nc3ccccc3s2)nnc1-c1ccc2c(c1)OCO2 |  | 14.1 µM (active)
22 | c1ccc(COc2ccccc2CNCc2cccnc2)cc1 |  | 56.2 µM (active)
23 | Cc1ccc2c(c1)C(c1ccccc1)N(C(=O)c1ccc(F)cc1)CC(=O)N2 (stereo not drawn) | -5.97% (inactive) | 
24 | Cc1ccc(C2C3=C(Nc4[nH]n(-c5ccccc5)c(=O)c42)c2ccccc2C3=O)cc1 (stereo not drawn) | -4.89% (inactive) | 

Row | SMILES | largest response in the series, negative = inhibition | Potency
25 | CCOc1ccc(S(=O)(=O)N2CCC(c3ccccc3)CC2)cc1C(=O)O | 13.6% (inactive) | 
26 | CCOC(=O)CSc1nc2sc3c(c2c(=O)[nH]1)CC(C)(C)OC3 | -10.3% (inactive) | 
27 | Cc1cnc(C(=O)OCc2c(C)cc(C(C)(C)C)cc2C)cn1 | -9.1% (inactive) | 
28 | NNC(=O)CNC(c1ccccc1)c1cc(Cl)ccc1NC(=O)c1ccccc1 (stereo not drawn) | 5.82% (inactive) | 
29 | O=S(=O)(c1ccc(Cl)s1)N1CCC2(CC1)OCCO2 | 23.5% (inactive) | 
30 | CC1(C)Cc2c(sc(NC(=O)C(=O)NCC3CCCO3)c2C(=O)O)CO1 (stereo not drawn) | 8.68% (inactive) | 
31 | Cc1ccc(/C=C/C(=O)Nc2ccc([N+](=O)[O-])c(NC(=O)/C=C/c3ccc(C)o3)c2)o1 |  | 17.8 µM (active)
32 | O=C(COCc1cc(-c2ccc3c(c2)OCO3)on1)N1CCN(c2cccc(Cl)c2)CC1 | -5.35% (inactive) | 
33 | COc1cc(/C=C2\SC(=O)NC2=O)ccc1OCc1ccc(Cl)nc1 | -9.24% (inactive) | 
34 | Cc1cccc(N2CCN(S(=O)(=O)c3ccc(-c4cc(C)no4)s3)CC2C)c1 (stereo not drawn) | 13.1% (inactive) | 
35 | CCCn1c(SCC(=O)c2ccc3c(c2)OCCO3)nnc1C(C)C |  | 79.4 µM (active)
36 | CCN(C(=O)c1cc([N+](=O)[O-])ccc1NCc1cccnc1)c1ccccc1 | -0.174% (inactive) | 
37 | O=C(c1ccccc1F)N(Cc1ccccc1)Cc1ccccc1 | 9.85% (inactive) | 
38 | O=C(Nc1ccc(S(=O)(=O)N2CCOCC2)cc1)c1ccc2ncsc2c1 |  | 50.1 µM (active)
39 | O=C(NCCc1ccccc1Cl)C1CCC(=O)N(CCCc2ccccc2)C1 (stereo not drawn) | -2.68% (inactive) | 
40 | COc1ccc(C(CCN2CCOCC2)c2c(OC)cc(OC)c3c2OC(=O)CC3c2ccc(OC)cc2)cc1 (stereo not drawn) | -11.3% (inactive) | 
41 | COc1cc(/C=N/NC(=O)c2cccnc2)ccc1OC(=O)c1cccc(Br)c1 | 9.75% (inactive) | 
42 | Cc1ccc(OCCOc2cccc(/C=N/NC(N)=O)c2)cc1 | 9.7% (inactive) | 
43 | CCCc1nc2c(c(=O)c3ccccc3n2C)c(=O)n1-c1cc(C)cc(C)c1 | -11.4% (inactive) | 
44 | CC(OC(=O)c1ccc2noc(-c3ccccc3)c2c1)C(N)=O (stereo not drawn) | 9.21% (inactive) | 
45 | CS(=O)(=O)n1nc(-c2ccco2)nc1N | 23.7% (inactive) | 
46 | Cn1c(SCC(=O)Nc2ccc(Br)cc2F)nnc1-c1ccco1 | 1.27% (inactive) | 
47 | Cc1nc2ccccc2c(=O)n1Cc1ccc([N+](=O)[O-])cc1 | -0.474% (inactive) | 
48 | COc1ccc(NC(=O)c2sc3nc(C)nc(N4CCN(c5ccccn5)CC4)c3c2C)c(OC)c1 | -8.26% (inactive) | 

Row | SMILES | largest response in the series, negative = inhibition | Potency
49 | CCOC(=O)C1Sc2[nH]c(=O)sc2C(c2ccc(Cl)cc2)C1C(=O)OCC (stereo not drawn) |  | 22.4 µM (active)
50 | Cc1ccc(NS(=O)(=O)c2ccc(-c3ccc(=O)[nH]n3)o2)c(C)c1 | 23.5% (inactive) | 
51 | Cc1cccc(CNc2cc(-c3ccccc3Cl)ncn2)c1 | 20.2% (inactive) | 
52 | COc1ccc(/C=C(/NC(=O)c2ccccc2)C(=O)Nc2cccc(C(=O)O)c2)cc1 | 2.19% (inactive) | 
53 | COc1ccc(N2CCN(C(=S)Nc3ccc(S(N)(=O)=O)cc3)CC2)cc1 |  | 11.2 µM (active)
54 | CCOC(=O)C1CN(S(=O)(=O)c2ccc(OC)cc2)c2cc(Cl)ccc2O1 (stereo not drawn) | 3.4% (inactive) | 
55 | Cn1c(=O)[nH]c(=O)c2c1nc(Br)n2CCCCSc1nc2ccccc2o1 | 3.31% (inactive) | 
56 | Nc1nc(NCc2ccccc2)n(-c2ccccc2)n1 | 16.4% (inactive) | 
57 | CCc1nc(SCC(=O)NNC(=O)c2ccc(C)cc2)c2ccccc2n1 | 10% (inactive) | 
58 | Cc1ccc(-c2c3c(=O)n(C)c(=O)n(C)c3cn2-c2ccccc2O)cc1 |  | 56.2 µM (active)
59 | COC(=O)C1=C(C)NC2=C(C(=O)c3ccccc32)C1c1ccc(-c2ccc(C(=O)O)cc2)o1 (stereo not drawn) |  | 14.1 µM (active)
60 | Cc1cc2nc3c(=O)n(Cc4ccccc4)c(=O)[nH]c3nc2cc1N |  | 20 µM (active)
61 | CCn1c(SCC(=O)c2ccc3ccccc3c2)nnc1-c1cccs1 | -21.9% (inactive) | 
62 | CCc1ccc2c(c1)C(c1ccc([N+](=O)[O-])cc1)=NNC(c1ccccc1)=N2 | -18% (inactive) | 
63 | CN(CCO)S(=O)(=O)c1ccc2c(c1)C(=O)c1cc(S(=O)(=O)N(C)CCO)ccc1-2 | 0.575% (inactive) | 
64 | COc1ccccc1NC(=O)CSc1nnc(C)n1CC1CCCO1 (stereo not drawn) | 14.7% (inactive) | 
65 | Cc1cccc(N2CCN(C(=O)c3cccc(N4C(=O)C5C6C=CC(C6)C5C4=O)c3)CC2)c1C (stereo not drawn) | 14.6% (inactive) | 
66 | Cc1ccc2c(c1)N(CC(=O)N1CCCC(C)C1)C(=O)CO2 (stereo not drawn) | 5.13% (inactive) | 
67 | COC(=O)[C@@]1(Cc2ccc(OC)cc2)[C@H]2c3cc(C(=O)N4CCCC4)n(Cc4ccc(OC(F)(F)F)cc4)c3C[C@H]2CN1C(=O)c1ccccc1 | 6.34% (inactive) | 
68 | O=c1oc2ccccc2cc1-c1cn(-c2ccccc2)c(=S)[nH]1 |  | 35.5 µM (active)
69 | O=C(Nc1nnc(C2=COCCO2)o1)c1ccc([N+](=O)[O-])s1 | 5.3% (inactive) | 
70 | C/C(=N/NC(=O)c1ccn(C)n1)c1ccncc1 | 5.8% (inactive) | 
71 | CCn1cc(C(=O)N[C@@H](C)C(=O)NCCO)c(=O)c2cc3c(cc21)OCO3 | 20.9% (inactive) | 
72 | Cc1cc(-c2n[nH]c(=S)n2/N=C/C(Br)=C/c2ccccc2)n[nH]1 |  | 39.8 µM (active)

Row | SMILES | largest response in the series, negative = inhibition | Potency
73 | O=c1nc2s/c(=C\c3ccco3)c(=O)n2nc1Cc1ccccc1 |  | 28.2 µM (active)
74 | CCOC(=O)c1c(NC(=O)CCC(=O)NCc2ccco2)sc2c1CCCC2 | -8.63% (inactive) | 
75 | CC(=O)NC(CC(=O)Nc1nc(-c2ccccc2)c(C(C)=O)s1)c1ccccc1 (stereo not drawn) | 2.16% (inactive) | 
76 | Cc1ccc(C(=O)Nc2sc(Cc3ccc4c(c3)OCO4)c(C)c2C(N)=O)cc1 | -3.41% (inactive) | 
77 | CC(=O)c1sc(N/N=C\c2ccc(C)cc2)nc1C | -20.4% (inactive) | 
78 | COc1ccc(N2CCN(S(=O)(=O)CCNC(=O)C34CC5CC(CC(C5)C3)C4)CC2)cc1 | 2.52% (inactive) | 
79 | CC(C)(C)c1ccc(C(CC(=O)O)NS(=O)(=O)Cc2ccccc2)cc1 (stereo not drawn) | -0.492% (inactive) | 
80 | O=C(/C=C/c1ccc(Cl)cc1Cl)NCc1ccco1 | -1.31% (inactive) | 
81 | O=S(=O)(c1ccccc1)N(Cc1cccc(F)c1)c1ccccc1 | 13.8% (inactive) | 
82 | O=S(O)S(=O)(=O)O | 7.74% (inactive) | 
83 | CCN(CC)CCCNC(=O)CCn1nc(-c2ccc(Cl)cc2)ccc1=O | 13.6% (inactive) | 
84 | CC(O)c1ccc(OCCN(C)c2ccccn2)cc1 (stereo not drawn) | -0.377% (inactive) | 
85 | Cn1cc(C(=O)c2ccc(Cl)cc2Cl)cc1C(=O)NN | 10.1% (inactive) | 
86 | Cc1cc(C(=O)Nc2c(C)nn(Cc3ccccc3)c2C)on1 | 18.5% (inactive) | 
87 | O=C(N/N=C\C1CC=CCC1)c1ccc(Br)o1 (stereo not drawn) | 5.57% (inactive) | 
88 | FC(F)(F)Oc1ccc(NC(=S)NCc2ccccc2)cc1 | 7.74% (inactive) | 
89 | CCN(CC)c1ccc(NC(=O)c2ccc(Cl)nc2)cc1 | 2.36% (inactive) | 
90 | CC(CCO)Nc1nc2c([nH]1)c(=O)n(C)c(=O)n2C (stereo not drawn) | 11.2% (inactive) | 
91 | COc1cccc(C(=O)NNS(=O)(=O)c2ccc(F)cc2)c1 | -4.08% (inactive) | 
92 | O=c1cc(CO)oc(C(Nc2cccc([N+](=O)[O-])c2)c2ccccn2)c1O (stereo not drawn) |  | 20 µM (active)
93 | CCOC(=O)c1sc(NC(=O)CSc2nc(C)cc(C(F)(F)F)n2)c(C#N)c1C |  | 20 µM (active)
